Assay results from the supplement of paper PMC9433436.
± gives the standard deviation of the averaged measurements. Over roughly 4,100 sequences, “relative kcat/Km (krel) vs genomic leader AAAGAU” has its median near 1.7; the highest 2% begin near 6.5. This excerpt belongs to a sample that is enriched for the highest values.

Biological target: T1, E. coli RNase P holoenzyme (M1 P RNA + rnpA protein) (UniProt P0A7Y8)
T1 sequence: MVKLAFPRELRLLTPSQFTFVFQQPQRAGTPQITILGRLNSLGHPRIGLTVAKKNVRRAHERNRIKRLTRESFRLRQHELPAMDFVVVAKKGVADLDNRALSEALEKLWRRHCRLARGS
Assay: relative kcat/Km (krel) vs genomic leader AAAGAU (relative (reference leader = 1)); higher = faster RNase P cleavage
Procedure: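 HTS-Kin: a pool of ptRNA-Met (21C construct) with all 4096 combinations of 5' leader nucleotides N(-6) to N(-1) was processed in vitro by E. coli RNase P (P RNA + rnpA/C5 protein) under multiple-turnover conditions at 37 C, pH 8, 17.5 mM MgCl2. Residual substrate was Illumina-sequenced at several fractions reacted, and relative kcat/Km (krel) was computed by internal competition kinetics, calibrated to the genomic leader (AAAGAU = 1). The listed hexamer is the varied N(-6)..N(-1) leader (DNA letters), and it sits between a fixed 5' stem-loop flank (GCAUGCACGAAAGUGCGUGCUAUGAA) and the mature tRNA-Met starting GGCUACGUAGCUCAGUUGG. Two technical replicates are averaged.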

[1] = fraction of substrate reacted: ~13-16% (15.68% repeat 1, 13.17% repeat 2)
[2] = fraction of substrate reacted: ~26-29% (28.66% repeat 1, 26.4% repeat 2)
[3] = fraction of substrate reacted: ~9-10% (9.79% repeat 1, 9.1% repeat 2)

| Sequence | relative kcat/Km [1] | relative kcat/Km [2] | relative kcat/Km [3] |
| --- | --- | --- | --- |
| TTCGTC | 4.55 ± 1 | 6.81 ± 3.2 | 3.53 ± 1.4 |
| GGCCGA | 2.42 ± 0.35 | 3.95 ± 1.3 | 1.949 ± 0.015 |
| CCTTCC | 1.51 ± 1.3 | 2.47 ± 0.27 | 1.62 ± 0.022 |
| ATCATC | 4.72 ± 0.78 | 6.25 ± 2.5 | 3.27 ± 0.66 |
| TATGTG |  | 0.506 ± 0.12 |  |
| TTCTTA | 5.9 ± 0.59 | 7.98 ± 3.2 | 4.55 ± 1.2 |
| TACTAT | 6.07 ± 1.3 | 9 ± 3.9 | 4.15 ± 0.89 |
| CCCAAT | 3.48 ± 0.28 | 5.27 ± 1.6 | 2.73 ± 0.86 |
| GTCATA | 4.91 ± 0.65 | 7.54 ± 3 | 4.4 ± 2 |
| CTCCAC | 5.88 ± 1.5 | 7.81 ± 3.1 | 4.55 ± 1.9 |
| CCGACA |  | 0.842 ± 0.8 | 0.997 ± 0.31 |
| CGATGC | 2.7 ± 1.8 | 4.03 ± 1.4 | 2.88 ± 0.51 |
| AGTACT | 2.42 ± 0.095 | 3.74 ± 1.6 | 2.34 ± 1.3 |
| CTCACA | 3.94 ± 0.75 | 5.85 ± 2.7 | 3.32 ± 0.59 |
| CTTAAG | 1.63 ± 0.79 | 2.28 ± 0.23 | 1.2 ± 0.59 |
| TGCAAT | 1.18 ± 0.72 | 1.9 ± 0.94 | 0.917 ± 0.7 |
| CCCGAT | 2.76 ± 1.2 | 3.21 ± 0.9 | 2.59 ± 0.49 |
| CTTCAA | 3.11 ± 0.12 | 3.96 ± 1.1 | 3.2 ± 2.3 |
| ATCATA | 4.31 ± 0.3 | 5.9 ± 2.2 | 3.61 ± 1.8 |
| GACGCG | 0.59 ± 0.14 | 2.38 ± 0.093 |  |
| TGATTA | 2.91 ± 0.12 | 3.73 ± 1.7 | 2.2 ± 0.59 |
| CATTGC | 4.2 ± 0.93 | 5.82 ± 2.3 | 3.51 ± 1.1 |
| GACACC | 3.35 ± 0.2 | 5.28 ± 1.8 | 3.17 ± 1.9 |
| ACAGAG | 0.878 ± 0.38 | 1.94 ± 0.09 |  |
| TTCCGC | 5.35 ± 0.93 | 8.49 ± 3.5 | 4.23 ± 1.3 |

| Sequence | relative kcat/Km [1] | relative kcat/Km [2] | relative kcat/Km [3] |
| --- | --- | --- | --- |
| CCGCCT |  | 1.54 ± 0.38 | 1.45 ± 0.15 |
| GTCGAG | 2.123 ± 0.001 | 4.03 ± 1.6 | 2.05 ± 1.5 |
| TCATCT | 2.78 ± 0.36 | 4.09 ± 1 | 2.18 ± 1.2 |
| TGCTAG | 1.376 ± 0.0054 | 2.44 ± 0.12 | 1.97 ± 1.5 |
| CGTTAT | 5.58 ± 1.3 | 8.08 ± 3.4 | 4.04 ± 1 |
| CTTGGA | 1.2 ± 0.45 | 1.15 ± 0.8 | 1.23 ± 1.1 |
| GAAACG |  | 0.784 ± 0.096 |  |
| TGACAA | 3.72 ± 0.47 | 4.23 ± 1.4 | 3.11 ± 2.1 |
| GGTAAG | 0.931 ± 0.053 | 2.32 ± 1.1 | 1.39 ± 1.3 |
| TCATGG | 0.443 ± 0.084 | 0.476 ± 0.47 | 0.253 ± 0.062 |
| GTGTAA | 2.41 ± 1.1 | 2.94 ± 1.5 | 1.31 ± 0.75 |
| TAAGGT |  | 3.06 ± 1.8 |  |
| ATGGCA | 1.34 ± 1.2 | 1.01 ± 0.3 |  |
| AACAAA | 3.9 ± 0.11 | 5.24 ± 1.1 | 3.32 ± 2.3 |
| TATCAC | 4.88 ± 0.12 | 7.11 ± 2.8 | 4.08 ± 2.5 |
| GACTCA | 4.56 ± 0.1 | 5.69 ± 2.1 | 3.33 ± 1.5 |
| GTCCAA | 4.92 ± 0.95 | 7.96 ± 3 | 3.74 ± 1.3 |
| AACGAA | 3.68 ± 0.69 | 5.36 ± 1.9 | 2.84 ± 0.7 |
| TCAATT | 1.92 ± 0.12 | 2.3 ± 0.3 | 2.1 ± 1.1 |
| CGAGAG |  | 0.931 ± 0.1 | 0.809 ± 0.14 |
| CACTTT | 4.55 ± 0.76 | 6.22 ± 2.4 | 3.33 ± 1.1 |
| AGCTGG | 0.38 ± 0.056 | 0.572 ± 0.15 |  |
| CTTAAC | 2.52 ± 0.82 | 3.93 ± 1.3 | 2.53 ± 1.3 |
| CGTTAC | 5.28 ± 1.9 | 7.82 ± 2.9 | 3.84 ± 0.72 |
| GTGTCG |  | 0.804 ± 0.49 |  |

| Sequence | relative kcat/Km [1] | relative kcat/Km [2] | relative kcat/Km [3] |
| --- | --- | --- | --- |
| GCCTGC | 3.39 ± 0.37 | 4.68 ± 2.1 | 2.23 ± 0.7 |
| TGCATC | 1.5 ± 0.48 | 2.05 ± 0.7 | 2.12 ± 1.2 |
| CATTAA | 4.11 ± 0.12 | 5.92 ± 2 | 3.66 ± 2.4 |
| CTATAA | 3.72 ± 0.51 | 4.92 ± 1.3 | 3.33 ± 1.3 |
| TTCTAC | 7.7 ± 1.3 | 10.6 ± 4.4 | 5.32 ± 1.5 |
| CATTAT | 6.32 ± 1.1 | 8.59 ± 3.6 | 4.62 ± 1.6 |
| CCCTCA | 3.63 ± 0.37 | 3.95 ± 0.28 | 2.47 ± 1.3 |
| CACCGC | 3.87 ± 1.6 | 5.89 ± 2.7 | 2.34 ± 0.56 |
| GCCGCC | 3.21 ± 1.2 | 5.43 ± 2.6 | 2.33 ± 1.2 |
| CCAGTC | 1.32 ± 0.76 | 1.52 ± 0.37 | 2.41 ± 0.63 |
| ACGACA | 1.62 ± 0.86 | 1.9 ± 0.45 | 1.74 ± 0.19 |
| CTCGGA |  | 0.671 ± 0.41 |  |
| GACTGT | 1.18 ± 0.32 | 1.09 ± 0.23 | 0.875 ± 0.79 |
| ATCACA | 3.8 ± 0.55 | 5.18 ± 1.5 | 2.67 ± 1 |
| GTCAAG | 2.63 ± 0.65 | 5.35 ± 2.1 | 1.75 ± 0.96 |
| TCACAC | 4.7 ± 1.1 | 5.86 ± 2 | 3.8 ± 1.1 |
| TACAAA | 5.2 ± 0.41 | 7.71 ± 3 | 3.89 ± 1.8 |
| GTGACT | 0.972 ± 0.2 | 1.08 ± 0.28 |  |
| ACCAAG | 0.763 ± 0.21 | 2.7 ± 0.17 |  |
| GGATTA | 0.993 ± 0.47 | 1.52 ± 0.41 | 1.24 ± 0.14 |
| TACCGA | 4.89 ± 1.1 | 7.04 ± 2.7 | 2.83 ± 0.7 |
| AGGGGG |  | 1.11 ± 1 |  |
| CTGCGG | 0.228 ± 0.042 | 0.674 ± 0.39 |  |
| AGTTCT | 3.08 ± 1.2 | 4.6 ± 1.6 | 2.55 ± 0.89 |
| CAGCTA | 1.21 ± 0.27 | 1.85 ± 0.51 | 1.51 ± 0.56 |

| Sequence | relative kcat/Km [1] | relative kcat/Km [2] | relative kcat/Km [3] |
| --- | --- | --- | --- |
| CTAGAC | 3.27 ± 0.96 | 4.19 ± 2.1 | 1.95 ± 0.33 |
| CTCAGT | 1.91 ± 1.4 | 2.13 ± 1.4 | 1.02 ± 0.51 |
| GGCTTA | 1.39 ± 0.29 | 1.79 ± 0.95 | 1.58 ± 0.71 |
| CTAGTA | 0.841 ± 0.56 | 1.69 ± 0.87 | 1.32 ± 0.52 |
| GTATGG | 0.253 ± 0.21 | 1.01 ± 0.7 |  |
| TCCTAG | 3.4 ± 0.46 | 6.01 ± 2.7 | 2.56 ± 0.72 |
| CCCCGA | 4.05 ± 0.29 | 4.96 ± 1.9 | 3.63 ± 1.8 |
| TTATAT | 5.95 ± 0.72 | 8.54 ± 4 | 4.62 ± 2 |
| CCGTAC | 4.22 ± 0.54 | 5.69 ± 2.3 | 3.58 ± 1 |
| GTCCCT | 3.61 ± 0.74 | 5.58 ± 2.5 | 2.62 ± 0.56 |
| TGCAGA | 2.24 ± 0.094 | 2.7 ± 0.68 | 1.65 ± 0.82 |
| GTCAGC | 5.29 ± 0.92 | 7.22 ± 2.9 | 4.18 ± 1.7 |
| CTCGTA | 3.21 ± 0.68 | 4.83 ± 2 | 3.1 ± 0.69 |
| TAATAA | 4.41 ± 0.57 | 5.5 ± 2.2 | 3.59 ± 2 |
| TATTGA | 4.42 ± 1.1 | 6.93 ± 3.1 | 3.87 ± 0.33 |
| TTCCTA | 4.53 ± 0.46 | 5.89 ± 2.4 | 3.35 ± 1.2 |
| TACGAC | 5.54 ± 1.6 | 7.61 ± 3.2 | 3.699 ± 0.0078 |
| GCGCAT | 2.09 ± 1.1 | 3.07 ± 1.8 | 1.99 ± 0.76 |
| ACCTCC | 3.3 ± 0.22 | 4.3 ± 0.6 | 3.29 ± 2.2 |
| GATTAC | 4.2 ± 0.47 | 6.1 ± 2.1 | 2.65 ± 0.6 |
| GCTCGC | 1.58 ± 0.13 | 1.96 ± 0.049 | 1.28 ± 1.3 |
| GTGTCA | 0.779 ± 0.57 | 1.49 ± 0.16 | 1.15 ± 0.97 |
| GAGCAG | 0.164 ± 0.047 | 1.27 ± 0.062 |  |
